Screens deposited in PubChem BioAssay by Johns Hopkins Ion Channel Center.
An excerpt weighted towards active compounds, which were near 1.6% of everything screened.
KCNQ2 block: rat KCNQ2 potassium channel inhibitors, primary screen, cell-based, CHO-K1, FluxOR thallium flux, B-score | Potassium voltage-gated channel subfamily KQT member 2 (Rattus norvegicus), O88943 | 20 min; active compounds read low | B-score at 10 µM | 310,000 compounds, 1.1% hits | AID 2156, 2009;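 active means fluorescence ratio B-score at most minus 3 library SDs, with starting brightness B-score within 2 library SDs, cut at about -5.5 in these data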
Target sequence (O88943 whole entry, looked up): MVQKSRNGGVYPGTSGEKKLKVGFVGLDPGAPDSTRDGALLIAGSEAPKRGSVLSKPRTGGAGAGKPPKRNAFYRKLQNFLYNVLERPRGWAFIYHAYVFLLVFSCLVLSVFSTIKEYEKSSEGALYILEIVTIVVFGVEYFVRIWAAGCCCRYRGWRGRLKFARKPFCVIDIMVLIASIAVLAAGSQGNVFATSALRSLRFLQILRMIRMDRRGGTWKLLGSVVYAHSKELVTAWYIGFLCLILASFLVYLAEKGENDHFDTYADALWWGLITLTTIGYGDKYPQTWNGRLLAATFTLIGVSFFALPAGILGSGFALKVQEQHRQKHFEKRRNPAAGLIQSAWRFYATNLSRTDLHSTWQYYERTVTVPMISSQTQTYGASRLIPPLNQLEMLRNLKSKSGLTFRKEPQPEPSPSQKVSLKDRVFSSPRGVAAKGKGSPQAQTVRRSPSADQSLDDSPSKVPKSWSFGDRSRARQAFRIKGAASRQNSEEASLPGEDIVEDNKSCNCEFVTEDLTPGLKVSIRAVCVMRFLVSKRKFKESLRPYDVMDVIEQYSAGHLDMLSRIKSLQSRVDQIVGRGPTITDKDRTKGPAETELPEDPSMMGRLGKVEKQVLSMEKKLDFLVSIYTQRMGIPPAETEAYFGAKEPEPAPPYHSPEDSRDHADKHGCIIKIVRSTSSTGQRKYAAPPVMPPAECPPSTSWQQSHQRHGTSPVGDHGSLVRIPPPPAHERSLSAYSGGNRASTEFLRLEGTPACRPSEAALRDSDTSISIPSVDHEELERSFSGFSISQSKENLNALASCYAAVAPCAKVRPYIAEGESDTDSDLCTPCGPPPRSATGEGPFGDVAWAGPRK
KCNQ2 pot: potentiators of rat KCNQ2 potassium channel. CHO-K1 KCNQ2, FluxOR thallium flux fluorescence; active compounds read high. 310,000 compounds, 0.54% hits. Potassium voltage-gated channel subfamily KQT member 2 (Rattus norvegicus), O88943. B-score at 10 µM. AID 2239, 2010;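 active means fluorescence ratio B-score at least 3 SD of library B-scores, with initial fluorescence B-score within 3 of them, cut at about 5.3 in these data; same plate scores as AID 2156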;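 further: B-score of peak minus minimum over baseline fluorescence ratio after K+ and Tl+ stimulus; positive B-score means potentiation of KCNQ2 with more thallium influx and brighter signal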
KCNQ2 inh conf: rat KCNQ2 potassium channel inhibitors, confirmation, cell-based, thallium flux | 1,000 compounds, 57% hits | activity change, negative = inhibition, % at 10 µM | KCNQ2-expressing cells, inhibition; active compounds read low | shares compounds with KCNQ2 block | AID 493025, 2011;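 further: 0% = vehicle wells and values are ratio percent relative to vehicle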
KCNQ1 spec: human KCNQ1 channel inhibition, counter-screen for KCNQ2 inhibitor project, cell-based, FluxOR thallium flux | shares compounds with KCNQ2 block | KCNQ1-expressing cells, FluxOR thallium flux fluorescence; active compounds read low | activity change, negative = inhibition, % at 10 µM | 1,000 compounds, 15% hits;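 active means activity change at least 3 SD of negative controls below their mean in both duplicate wells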;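 further: CHO cells stably transfected with KCNQ1 and depolarized by potassium stimulus; peak minus minimum fluorescence over baseline after thallium addition; 0% = vehicle negative control and -100% = blank without thallium stimulus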
CHO Tl ctr: thallium flux change in parental CHO cells, counter-screen for KCNQ2 inhibitor project. shares compounds with KCNQ2 block. active compounds read low. activity change, % at 10 µM. 1,000 compounds, 14% hits;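 further: 0% = vehicle negative controls with stimulus buffer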
KCNQ2 patch conf: rat KCNQ2 channel inhibitors, confirmation, cell-based, automated patch clamp, single concentration; shares compounds with KCNQ2 block; KCNQ2-expressing cells, automated patch clamp current; calls only at 10 µM; 550 compounds, 49% hits
* = called active by the depositor; i = inactive; . = not tested or not shown; + = active, no number. Unless noted, how the calls were made is not given here.

SMILES | KCNQ2 block | KCNQ2 pot | KCNQ2 inh conf | KCNQ1 spec | CHO Tl ctr | others
O=C(Cc1ccccc1)Nc1ccc(N2CCOCC2)cc1 | i | 0.3 | . | . | .
COc1ccc(S(=O)(=O)NC2CCCCC2)cc1C(=O)N1CCCCC1 | i | 0.26 | . | . | .
CCc1cc(C(=O)O)c(NC(=O)C(c2ccccc2)c2ccccc2)s1 | i | 1.3 | . | . | .
Cc1cc(C(C)(C)C)ccc1OCCN(C)C | i | . | . | . | .
Cc1ccc(C(=O)N2c3ccc(F)cc3CCC2C)o1 (configuration not stated) | i | . | . | . | .
CC(C)n1c(=S)[nH]c2ccccc2c1=O | i | 0.52 | . | . | .
C[C@@H]1CC=C[C@H]2[C@H]1C(=O)N(Cc1ccccc1)[C@H]2c1ccc(-c2ccc(F)cc2)cc1F | i | . | . | . | .
Cc1ccccc1-n1nnnc1SC(C)C(=O)NC1CCCc2ccccc21 (configuration not stated) | -8.8* | -8.8 | -37%* | -38%* | -31%* | KCNQ2 patch conf=+
CC(OC(=O)CCN=C1NS(=O)(=O)c2ccccc21)C(=O)NC1CCCCC1C (configuration not stated) | i | 0.92 | . | . | .
CN(C)[C@@H]1CCC[C@@H]1OC(=O)C(c1ccccc1)c1ccccc1 | i | . | . | . | .
CCOC(=O)N1CCC(n2c(SCC(=O)N3CCCC3)nc3ccccc3c2=O)CC1 | i | . | . | . | .
CC1CCN(C(=O)CCc2nnc(-c3ccccc3)o2)CC1 | i | . | . | . | .
CC(=O)N1CCCC(C(=O)c2ccc3c4c(cccc24)CC3)C1 (configuration not stated) | i | 0.67 | . | . | .
COc1ccc(/C=C/C(=O)c2ccccc2)cc1COc1ccc(F)cc1 | -6.6* | -6.6 | i | i | i
COC(=O)CC1COc2ccccc2N1C(=O)c1ccc(Br)cc1 (configuration not stated) | i | . | . | . | .
Brc1ccc2c(c1)OCCOCCOCCOCCOCCO2 | i | 0.31 | . | . | .
CC(C)CC(NC(N)=O)C(=O)Nc1cccc([N+](=O)[O-])c1 (configuration not stated) | i | 0.71 | . | . | .
CN1CCN(C2Cc3ccc(F)cc3Sc3cc(F)c(Cl)cc32)CC1 (configuration not stated) | i | . | . | . | .
CN(Cc1c(C(=O)N(C)Cc2ccccc2)nc2ccccn12)CC1Cc2ccccc2O1 (configuration not stated) | i | . | . | . | .
COC(=O)CCC(NS(=O)(=O)OCC(Cl)(Cl)Cl)c1ccccc1 (configuration not stated) | i | 1.9 | . | . | .
Cc1c(CCOC(=O)CC23CC4CC(CC(C4)C2)C3)sc[n+]1CC(=O)c1ccccc1 | -8.5* | -8.5 | -20%* | i | i | KCNQ2 patch conf=+
COc1ccc(NC2c3ccccc3C(=O)N2c2cccnc2)cc1Cl (configuration not stated) | i | 0.56 | . | . | .
c1cc2c3c(cccc3c1)C(N1CCOCC1)=N2 | i | . | . | . | .
O=C(Nc1ccccc1N1CCOCC1)c1cc(-c2ccco2)nc2ccccc12 | -7* | -7 | -54%* | -54%* | -50%* | KCNQ2 patch conf=+
CCOc1c2ccoc2nc2c(OC)c(OC)ccc12 | i | 1.6 | . | . | .
SMILES | KCNQ2 block | KCNQ2 pot | KCNQ2 inh conf | KCNQ1 spec | CHO Tl ctr | others
O=C(OCc1ccccc1)/C(=C/c1cccc(Br)c1)NC(=O)c1ccco1 | -9.6* | -9.6 | -25%* | i | i | KCNQ2 patch conf=+
Nc1nn(-c2ccccc2)c2ccc([N+](=O)[O-])cc12 | i | 1.8 | . | . | .
CCN(c1ccc(OC)cc1)S(=O)(=O)N1CCCC(C(=O)NCc2ccccc2Br)C1 (configuration not stated) | -10* | -10 | i | i | i
O=P(c1ccccc1)(c1ccccc1)N(c1ccccc1)c1ccccc1 | -6.8* | -6.8 | -20%* | i | i | KCNQ2 patch conf=+
Cc1ccc(C(=O)NCC(c2ccco2)N2CCc3ccccc3C2)cc1 (configuration not stated) | -6.7* | -6.7 | i | i | i
CCN(CC)C(=O)Cn1cc(C(=O)C(=O)Nc2ccc3c(c2)OCCO3)c2ccccc21 | i | . | . | . | .
